# Results from article PMC7862700, “An all-to-all approach to the identification of sequence-specific readers for epigenetic DNA modifications on cytosine”.
# How the values were obtained:
# Experiment in all cases: DAPPL (digital affinity profiling via proximity ligation, sequencing); 10 mM Tris-HCl pH 7.5, 50 mM NaCl, 1 mM DTT, 4% glycerol, room temperature, 30 min; GST-TFs on glutathione beads, 16-mer random dsDNA library, 0.1% formaldehyde crosslink after washing; high values mean tight binding
# FEV = target: T1, FEV (Homo sapiens, UniProt Q99581 1-238); conditions: protein: recombinant; tags: N-terminal GST; dsDNA, one strand shown
# T1 sequence: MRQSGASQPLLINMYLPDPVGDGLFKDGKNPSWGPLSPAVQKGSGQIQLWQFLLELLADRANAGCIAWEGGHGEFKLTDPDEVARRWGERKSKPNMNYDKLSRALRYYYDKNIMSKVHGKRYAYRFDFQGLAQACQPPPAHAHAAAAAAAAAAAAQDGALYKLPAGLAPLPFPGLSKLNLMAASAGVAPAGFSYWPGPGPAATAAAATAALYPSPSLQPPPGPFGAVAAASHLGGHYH
# Outline: (§1)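 Human transcription factors carrying a GST fusion were produced in yeast, bound to glutathione beads, tagged with DNA barcodes and pooled together with a tag-only sample. Each pool was held with 200 nmole of a random double-stranded 16-mer DNA library in Tris/NaCl/DTT/glycerol buffer for 30 min at room temperature, then washed, crosslinked in 0.1% formaldehyde, proximity-ligated with BsaI/T4 ligase (1 h, 37 °C), PCR-amplified and sequenced on an Illumina NextSeq500. Binding signal is the read frequency of each hexamer for a given factor divided by its frequency in the tag-only sample.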
# ETV5 = ETV5 (Homo sapiens, UniProt P41161 1-510); conditions: protein: recombinant; tags: N-terminal GST; dsDNA, one strand shown
# Chain of ETV5 (P41161 whole entry): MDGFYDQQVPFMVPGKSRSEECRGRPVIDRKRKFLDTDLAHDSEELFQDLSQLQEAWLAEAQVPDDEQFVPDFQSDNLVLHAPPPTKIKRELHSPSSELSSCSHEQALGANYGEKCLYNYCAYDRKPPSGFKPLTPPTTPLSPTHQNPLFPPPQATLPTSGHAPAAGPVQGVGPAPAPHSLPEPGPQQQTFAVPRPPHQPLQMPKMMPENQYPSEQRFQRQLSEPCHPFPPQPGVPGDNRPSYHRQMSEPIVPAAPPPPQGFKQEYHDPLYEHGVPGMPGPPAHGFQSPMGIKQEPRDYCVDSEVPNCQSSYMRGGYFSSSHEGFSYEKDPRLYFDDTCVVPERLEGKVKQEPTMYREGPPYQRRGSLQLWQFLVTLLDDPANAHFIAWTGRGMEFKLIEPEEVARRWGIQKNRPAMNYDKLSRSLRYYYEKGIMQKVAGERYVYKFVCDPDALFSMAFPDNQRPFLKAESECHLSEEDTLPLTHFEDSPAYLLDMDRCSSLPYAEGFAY
# Outline: as §1
# HSF1 = HSF1 (Homo sapiens, UniProt Q00613 1-529); conditions: protein: recombinant; tags: N-terminal GST; chain copies: 3; dsDNA, one strand shown
# Chain of HSF1 (Q00613 whole entry): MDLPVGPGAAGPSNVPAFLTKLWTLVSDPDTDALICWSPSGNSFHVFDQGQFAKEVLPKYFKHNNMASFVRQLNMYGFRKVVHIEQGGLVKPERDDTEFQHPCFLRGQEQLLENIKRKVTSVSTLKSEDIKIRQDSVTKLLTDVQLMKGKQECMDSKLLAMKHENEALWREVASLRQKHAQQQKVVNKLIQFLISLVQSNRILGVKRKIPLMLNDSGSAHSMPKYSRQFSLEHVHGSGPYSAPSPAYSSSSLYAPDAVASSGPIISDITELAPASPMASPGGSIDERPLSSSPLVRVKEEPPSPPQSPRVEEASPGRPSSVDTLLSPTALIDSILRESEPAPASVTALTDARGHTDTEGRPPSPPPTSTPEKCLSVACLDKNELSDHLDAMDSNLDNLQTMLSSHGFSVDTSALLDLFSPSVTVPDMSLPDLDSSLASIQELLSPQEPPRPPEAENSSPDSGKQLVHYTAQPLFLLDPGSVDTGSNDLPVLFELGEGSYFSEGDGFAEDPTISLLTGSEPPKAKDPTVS
# Outline: as §1
# SPIC = target: T2, SPIC (Homo sapiens, UniProt Q8N5J4 1-248); conditions: protein: recombinant; tags: N-terminal GST; dsDNA, one strand shown
# T2 sequence: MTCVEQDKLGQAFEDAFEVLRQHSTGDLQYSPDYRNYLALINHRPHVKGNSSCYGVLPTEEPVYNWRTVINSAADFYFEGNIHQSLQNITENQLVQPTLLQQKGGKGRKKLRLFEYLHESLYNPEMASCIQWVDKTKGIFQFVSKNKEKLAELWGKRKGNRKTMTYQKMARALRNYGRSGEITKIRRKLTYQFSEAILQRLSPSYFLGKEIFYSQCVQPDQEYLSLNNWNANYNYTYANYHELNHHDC
# Outline: as §1
# ELF4 = ELF4 (Homo sapiens, UniProt Q99607 1-663); conditions: protein: recombinant; tags: N-terminal GST; dsDNA, one strand shown
# Chain of ELF4 (Q99607 whole entry): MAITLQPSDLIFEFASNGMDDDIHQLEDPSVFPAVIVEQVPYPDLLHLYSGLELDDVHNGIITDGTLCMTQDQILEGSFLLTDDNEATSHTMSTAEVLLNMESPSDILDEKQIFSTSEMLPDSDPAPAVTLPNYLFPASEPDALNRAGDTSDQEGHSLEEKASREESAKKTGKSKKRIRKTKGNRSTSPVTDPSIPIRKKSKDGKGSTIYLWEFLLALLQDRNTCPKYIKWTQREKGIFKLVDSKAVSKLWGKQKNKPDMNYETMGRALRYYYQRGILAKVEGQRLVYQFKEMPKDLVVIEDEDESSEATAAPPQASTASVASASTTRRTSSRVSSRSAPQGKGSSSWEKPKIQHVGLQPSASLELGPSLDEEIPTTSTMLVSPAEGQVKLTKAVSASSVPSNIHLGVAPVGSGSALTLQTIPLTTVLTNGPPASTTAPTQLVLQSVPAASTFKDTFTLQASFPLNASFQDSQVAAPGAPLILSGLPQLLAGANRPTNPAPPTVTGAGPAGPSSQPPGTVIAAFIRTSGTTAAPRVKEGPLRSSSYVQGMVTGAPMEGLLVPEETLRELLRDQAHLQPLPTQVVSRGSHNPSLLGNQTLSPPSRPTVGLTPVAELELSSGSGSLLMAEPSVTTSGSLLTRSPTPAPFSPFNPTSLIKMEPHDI
# Outline: as §1
# ELK4 = target: T3, ELK4 (Homo sapiens, UniProt P28324-2 1-405); conditions: protein: recombinant; tags: N-terminal GST; dsDNA, one strand shown
# T3 sequence: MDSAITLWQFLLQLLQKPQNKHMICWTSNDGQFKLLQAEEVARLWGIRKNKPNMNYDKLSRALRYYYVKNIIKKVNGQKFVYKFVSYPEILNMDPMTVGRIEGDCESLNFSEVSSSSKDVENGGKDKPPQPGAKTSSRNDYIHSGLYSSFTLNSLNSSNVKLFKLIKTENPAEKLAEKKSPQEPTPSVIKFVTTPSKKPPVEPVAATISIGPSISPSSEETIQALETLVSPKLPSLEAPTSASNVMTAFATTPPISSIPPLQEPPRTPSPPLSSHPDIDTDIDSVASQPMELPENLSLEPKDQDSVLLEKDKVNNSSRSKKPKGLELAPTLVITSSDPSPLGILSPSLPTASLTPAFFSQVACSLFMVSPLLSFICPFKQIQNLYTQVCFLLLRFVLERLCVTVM
# Outline: as §1
# ETV2 = target: T4, ETV2 (Homo sapiens, UniProt O00321 1-342); conditions: protein: recombinant; tags: N-terminal GST; dsDNA, one strand shown
# T4 sequence: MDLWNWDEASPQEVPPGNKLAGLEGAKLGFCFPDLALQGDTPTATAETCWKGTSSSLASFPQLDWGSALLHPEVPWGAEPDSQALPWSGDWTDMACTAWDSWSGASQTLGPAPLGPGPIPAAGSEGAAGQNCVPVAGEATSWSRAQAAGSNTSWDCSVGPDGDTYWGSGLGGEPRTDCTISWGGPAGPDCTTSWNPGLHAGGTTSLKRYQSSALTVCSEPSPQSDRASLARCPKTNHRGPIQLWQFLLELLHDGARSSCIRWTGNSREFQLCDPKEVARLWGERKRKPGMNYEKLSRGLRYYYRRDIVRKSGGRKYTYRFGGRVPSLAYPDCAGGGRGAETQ
# Outline: as §1
# ELF3 = target: T5, ELF3 (Homo sapiens, UniProt P78545 1-371); conditions: protein: recombinant; tags: N-terminal GST; dsDNA, one strand shown
# T5 sequence: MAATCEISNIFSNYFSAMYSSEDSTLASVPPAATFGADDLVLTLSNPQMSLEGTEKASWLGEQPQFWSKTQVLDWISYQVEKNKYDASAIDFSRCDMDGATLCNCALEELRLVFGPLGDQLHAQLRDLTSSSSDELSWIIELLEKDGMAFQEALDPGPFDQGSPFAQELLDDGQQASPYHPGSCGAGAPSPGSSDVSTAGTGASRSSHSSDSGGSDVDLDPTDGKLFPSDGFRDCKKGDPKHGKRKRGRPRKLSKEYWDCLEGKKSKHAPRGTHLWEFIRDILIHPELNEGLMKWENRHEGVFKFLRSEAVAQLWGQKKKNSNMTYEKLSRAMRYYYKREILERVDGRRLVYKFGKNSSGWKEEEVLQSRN
# Outline: as §1
# CRX = CRX (Homo sapiens, UniProt O43186 1-299); conditions: protein: recombinant; tags: N-terminal GST; dsDNA, one strand shown
# Chain of CRX (O43186 whole entry): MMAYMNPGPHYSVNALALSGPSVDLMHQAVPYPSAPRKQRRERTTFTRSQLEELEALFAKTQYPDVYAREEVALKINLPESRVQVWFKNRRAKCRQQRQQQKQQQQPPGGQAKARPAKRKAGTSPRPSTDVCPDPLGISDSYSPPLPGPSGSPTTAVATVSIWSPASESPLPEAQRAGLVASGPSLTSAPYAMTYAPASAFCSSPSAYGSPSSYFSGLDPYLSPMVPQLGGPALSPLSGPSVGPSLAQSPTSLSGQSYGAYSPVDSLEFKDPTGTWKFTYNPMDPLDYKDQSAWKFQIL
# Outline: as §1
# ETV1 = ETV1 (Homo sapiens, UniProt P50549 1-477); conditions: protein: recombinant; tags: N-terminal GST; dsDNA, one strand shown
# Chain of ETV1 (P50549 whole entry): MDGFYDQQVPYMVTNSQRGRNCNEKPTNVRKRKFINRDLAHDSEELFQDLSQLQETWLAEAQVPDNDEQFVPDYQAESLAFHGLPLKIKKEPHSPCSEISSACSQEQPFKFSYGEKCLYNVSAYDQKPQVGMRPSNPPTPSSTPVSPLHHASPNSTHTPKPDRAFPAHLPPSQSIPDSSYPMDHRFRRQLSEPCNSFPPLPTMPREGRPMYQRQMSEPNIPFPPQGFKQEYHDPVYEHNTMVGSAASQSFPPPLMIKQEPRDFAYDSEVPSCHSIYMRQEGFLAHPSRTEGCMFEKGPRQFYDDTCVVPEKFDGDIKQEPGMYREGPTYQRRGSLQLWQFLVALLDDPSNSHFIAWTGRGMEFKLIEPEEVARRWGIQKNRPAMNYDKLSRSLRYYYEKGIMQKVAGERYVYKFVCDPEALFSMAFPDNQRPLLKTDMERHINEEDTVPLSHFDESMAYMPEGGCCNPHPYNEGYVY
# Outline: as §1
sequence,measurement,setting,value
TACTAA,binding signal,FEV,"1.16 fold enrichment (6-mer frequency, TF over GST control)"
same,binding signal,ETV5,"1.18 fold enrichment (6-mer frequency, TF over GST control)"
same,binding signal,HSF1,"1.51 fold enrichment (6-mer frequency, TF over GST control)"
same,binding signal,SPIC,"1.24 fold enrichment (6-mer frequency, TF over GST control)"
same,binding signal,ELF4,"1.32 fold enrichment (6-mer frequency, TF over GST control)"
same,binding signal,ELK4,"1.4 fold enrichment (6-mer frequency, TF over GST control)"
same,binding signal,ETV2,"1.1 fold enrichment (6-mer frequency, TF over GST control)"
same,binding signal,ELF3,"1.27 fold enrichment (6-mer frequency, TF over GST control)"
same,binding signal,CRX,"2.1 fold enrichment (6-mer frequency, TF over GST control)"
same,binding signal,ETV1,"1.29 fold enrichment (6-mer frequency, TF over GST control)"
